High-throughput results deposited in PubChem by several laboratories.
A selection: hits, their analogues and other compounds. The true share with any hit is near 3.5%.
BoNT-A LC inh2 = BoNT/A light chain protease inhibitors, primary screen, biochemical, flow cytometry, MLPCN library; Botulinum neurotoxin type A light chain protease (Clostridium botulinum A str. ATCC 3502); multiplex microsphere protease substrate cleavage; inhibition, % at 10 µM; actives 0.17% (n = 360,000); also: plate controls were buffer without enzyme for full effect and enzyme alone for no effect
Anthrax LF prot = Bacillus anthracis LF protease inhibitors, primary screen, biochemical, multiplex microsphere, MLPCN library | inhibition, % at 10 µM | actives 0.12% (n = 360,000) | Lethal factor (Bacillus anthracis), P15917 | AID 588501, 2011 | multiplex microsphere protease cleavage assay; also: plate controls were buffer without enzyme for full effect and enzyme alone for no effect
BoNT F protease = BoNT/F light chain protease inhibitors, primary screen, biochemical, flow cytometry, MLPCN library. Botulinum neurotoxin type F light chain protease (Clostridium botulinum). inhibition, % at 10 µM. actives 0.22% (n = 360,000). AID 588497, 2011. Multiplex microsphere protease cleavage assay; in the data active = inhibition above about 35%, passing the limit was not always enough; inconclusive = no clear call, values can overlap the other calls; also: plate controls were buffer without enzyme for full effect and enzyme alone for no effect
Vc quorum ag = inducers of Vibrio cholerae quorum light production without autoinducers, primary screen, BH1578 luxS cqsA deficient, single point | V. cholerae BH1578 lux reporter, luminescence, 6 h | activation, % at 18.7 µM | actives 0.16% (n = 350,000) | AID 588436, 2011; in the data active = activation mostly above about 9.7%, no sharp cut-off; inconclusive = no clear call, values can overlap the other calls; inactive = mostly below about 3.7%
Autofluor counter = compound fluorescence in toxin protease inhibitor counterscreen; actives 3.1% (n = 360,000); compound autofluorescence counterscreen, microsphere flow cytometry; stronger effect = higher value; fluorescence intensity (test concentration not listed); in the data active = fluorescence intensity above about 16000; inconclusive = no clear call, values can overlap the other calls
* = called active by the depositor; i = inactive; ? = inconclusive; nt = not tested or not shown. Rule as the data show it, unless noted: active = inhibition above about 30%; inconclusive = no clear call, values can overlap the other calls; inactive = below that.

SMILES	BoNT-A LC inh2	Anthrax LF prot	BoNT F protease	Vc quorum ag	Autofluor counter
O=C(O)c1ccc(NC(=S)NC(NC(=O)c2ccco2)C(Cl)(Cl)Cl)cc1 (stereo not drawn)	-4	-5	-9	5	25206*
Cc1ccc(NC(=O)N(C2=NCC(C)S2)c2ccccc2)cc1 (stereo not drawn)	?	-9	-7	i	19772*
Cc1cc(C)cc(NC(=O)C2CCCN2C(=O)Oc2ccccc2)c1 (stereo not drawn)	0	-2	-6	-2	5855
Cc1cccc(NC(=S)N(CCN(C)C)C(C)c2ccccn2)c1 (stereo not drawn)	1	-2	-2	0	22805*
O=C(O)CC(NC(=O)C1c2ccccc2Oc2ccccc21)c1ccc(Cl)cc1 (stereo not drawn)	0	1	-6	0	2307
CCOC(=O)c1ccc(-n2c(N)c(C(=O)NCc3ccco3)sc2=S)cc1	2	-1	0	-1	23235*
COc1cc(NC(=O)c2cc3nc(C4CC4)cc(C(F)(F)F)n3n2)c(OC)cc1Cl	-4	-3	-3	0	24788*
Cc1ccc(CN2CCNC(=O)C2CC(=O)N2CCN(c3ncccn3)CC2)o1 (stereo not drawn)	-1	-3	-1	i	4574
COCCN1Cc2cccc(C(=O)Nc3cccc(OC)c3)c2C1=O	-1	-8	-3	0	3649
O=C(NCc1ccco1)/C(=C/c1ccc(Br)cc1)NC(=O)c1ccco1	-2	1	-7	0	5681
CCN(C[C@H]1N[C@@](CC)(C(=O)OC)[C@H]2C(=O)N(C)C(=O)[C@@H]12)C(=O)Nc1ccc(C)cc1	0	-7	-2	-1	2845
CN1C(=O)Cc2cc(S(=O)(=O)N3CCN(c4ccccc4F)CC3)ccc21	-2	2	-3	-13	6164
Cc1nnc(NC(=O)C2CCCN2S(=O)(=O)c2ccc(Cl)cc2)s1 (stereo not drawn)	-1	-7	-3	i	4411
O=C(Nc1ccc2oc(-c3ccccc3)nc2c1)c1ccc2c(c1)OCCO2	0	-1	2	i	22968*
Cc1ccccc1C(C(=O)NC1CCCC1)N(C(=O)Cc1cccs1)c1ccc2c(c1)OCCO2 (stereo not drawn)	0	-7	-2	-6	4286
Cc1ccc(NC(=O)CSc2nc(N)cc(=O)[nH]2)cc1Cl	-14	-17	-32	i	4128
COc1ccc(C(=O)N(CN2CCCC2=O)c2nccs2)cc1OC	-1	-17	-4	i	?
COc1ccc(OC)c(-c2cc(C(=O)NCCCn3ccnc3)no2)c1	-3	-7	-4	i	24152*
Cc1ccc(C(=O)Nc2ccccc2N2CCCCC2)cc1	-2	0	?	i	3964
CN(/C=C/C(=O)C(F)(F)F)Cc1ccccc1	-2	-2	-4	i	24286*
O=C(O)CN(c1ccccc1F)S(=O)(=O)c1ccccc1	?	0	-6	i	21296*
O=C(Nc1ccc(Cl)cc1)C(c1ccccc1)N(CCO)CCO (stereo not drawn)	-4	-3	-6	2	20747*
COC(=O)CC/C(C)=N\Nc1ccc([N+](=O)[O-])cc1[N+](=O)[O-]	-1	0	0	0	21329*
COc1cc2[nH]c(=O)n(CCCCCC(=O)NCCCN3CCOCC3)c(=O)c2cc1OC	1	-1	7	0	9081
Cc1cc(Cl)ccc1OCC(=O)NNC(=O)C1CSC2(C)CCC(=O)N12 (stereo not drawn)	-1	-4	-8	i	5021
CC1CCC2(CC1)NC(=O)N(NC(=O)C1CCN(C(=O)c3ccc(Cl)cc3)CC1)C2=O (stereo not drawn)	-1	9	-6	i	5069
COc1ccc(C2=NOC(C(=O)NCCCN3CCOCC3)C2)cc1 (stereo not drawn)	-1	-6	-10	i	11591
Cc1cccc(C(C)C)c1NC(=O)CN1C(=O)NC2(CCc3ccccc32)C1=O (stereo not drawn)	nt	nt	nt	-1	nt
CCCCC(=O)NC(c1ccc(OC)c(OC)c1)c1c(O)ccc2ccccc12 (stereo not drawn)	0	-3	-1	0	7962
COc1cccc(NC(=O)N2CCCCCC2)c1	3	2	-4	0	5094
